Among all 350,000 compounds or so, about 550 (0.16%) were called active. What follows is part of a selection rich in actives, with near analogues and random picks from the rest. A number with no mark means an inactive call. Cut-off read from the data, not from the text of the source: active = activation mostly above about 9.7% (no sharp cut-off); inconclusive = no clear call, values can overlap the other calls; inactive = mostly below about 3.7%.

Our source for the activation values is PubChem BioAssay AID588436 (Broad Institute, 2011).

This test is described as follows: induces V. cholerae light production without autoinducers, primary screen, BH1578 luxS cqsA deficient, single point (AID 588436). The following applies: V. cholerae BH1578 lux reporter, luminescence, 6 h, at 18.7 µM; hits give high values.
For the molecule `COCCNc1ncnc2c1ncn2[C@H]1CN(CCN2CCOCC2)C[C@@H](CO)O1`, the activation is -0.715%.

As for `O=C(CN1CCC(O)(c2cccc(C(F)(F)F)c2)CC1)NCCc1ccccc1`, the activation is 277% (active).

Take `N#Cc1c(C(F)(F)F)cc(-c2ccccc2)nc1SCC(=O)N1CCOCC1`: the activation is -0.279%.

`CC(=O)N1CCN(C(=O)C2(NC(=O)Nc3ccc(C)cc3)CCCCC2)CC1`: the activation is -0.583%.

In the case of `CCCS(=O)(=O)N1CCCC(C(=O)N2CCN(c3ccccc3)CC2)C1` (stereo not given), the activation is 33.3% (active).

`CC(C)c1ccc(NC(=O)CCN2C(=O)c3ccc([N+](=O)[O-])cc3C2=O)cc1`: the activation is -0.342%.

`CCNc1nc(NCC)nc(N(C)n2cnnc2)n1`: the activation was -0.319%.

For `Cc1cc(C)c(C#N)c(SCC(=O)NN2CC(=O)N(c3ccccc3F)CC2=O)n1`, the activation is 2.85%.

Take `COc1ccc(C)cc1NC(=O)NCCCCc1ccccc1`: the activation result is “inactive”.

Turning to `Cc1cccc(-c2oc3ccc(-c4ccc5c(c4)OCO5)cc3c2C#Cc2cncn2C)c1`, the activation was -1.22%.

Consider `CCC(=O)c1c[nH]c(C(=O)NCC2CCCO2)c1` (stereo not given), for which the activation is -0.144%.

Regarding `O=C(O)CCSc1nnc(-c2ccccc2)n1-c1ccccc1`, the activation was 4%.

For `CN(C)c1ccc(CSc2ccccc2)cc1`, the activation result was “inactive”.

For the molecule `NC(=O)c1nsc(C(=O)N(CC(=O)NCc2ccc(F)cc2)Cc2ccco2)c1N`, the activation is 25% (active).

For `COc1ccc(OCc2cn3c(C)cc(C)nc3n2)cc1`, the activation is 126% (active).

In the case of `COc1ccccc1C(=O)NC(=O)COC(=O)C1CC1`, the activation was 0.621%.

`O=C(Nc1ccc2ccccc2c1)Nc1ccc2snnc2c1`: the activation result is “inactive”.

Regarding `COc1ccc(S(=O)(=O)N2CCSCC2)cc1`, the activation result is “inactive”.

In the case of `C=CCn1cc(-c2cccc(C(F)(F)F)c2)cc(C#N)c1=O`, the activation was -4.13%.

As for `O=C(Nc1ccccc1C(=O)N1CCOCC1)c1ccc(Cl)cc1`, the activation is -0.216%.

Consider `COc1cccc(NC(=O)COC(=O)/C=C/c2ccco2)c1`, for which the activation result is “inactive”.

For the molecule `CN(C)c1ccc(CNC2C3CC4CC(C3)CC2C4)cc1` (stereo not given), the activation was -0.358%.

Regarding `COc1ccc2[nH]c(=O)c(CNc3ccc(C)c(C)c3)cc2c1`, the activation is 16.7% (active).

In the case of `Cc1ccc(SCC(=O)c2sc(-c3ccccc3)nc2C)cc1`, the activation is 25% (active).

In the case of `COc1ccc(NC(=O)CN(C)C(=O)CC2CCCCC2)cc1`, the activation was -0.68%.

For the molecule `COc1ccc(Cl)cc1NC(=O)CN(C)Cc1ccc(OC)c(OC)c1`, the activation is -0.294%.

Turning to `Cc1cccc(C(=O)OCC(=O)NCC(C)C)c1O`, the activation was 302% (active).

Turning to `CC(C)CC(N=C1NC(C)(C)Cc2ccccc21)C(=O)O` (stereo not given), the activation was -0.478%.

For the molecule `COc1ccc(N2CCN(C(=O)c3cn(C)c4ccc(S(=O)(=O)N5CCOCC5)cc4c3=O)CC2)cc1`, the activation was 1.02%.

As for `O=C(O)c1cc(S(=O)(=O)Nc2ccc3cn[nH]c3c2)ccc1Br`, the activation is -0.342%.

For `COc1ccc2[nH]c(=O)c(CN(CC3CCCO3)C(=O)Nc3ccccc3)cc2c1` (stereo not given), the activation was -0.239%.

As for `Cc1cc(C)c(S(=O)(=O)n2cc(C(C)C(N)C(=O)O)c3ccccc32)c(C)c1` (stereo not given), the activation entry is “inactive”.

As for `Cc1cc(=O)oc2cc(OC(C)C(=O)Nc3ccc(N4CCOCC4)cc3)ccc12` (stereo not given), the activation result was “inactive”.

On to `COc1ccccc1CN1CCN(C(=O)Cc2ccccc2)CC1`, for which the activation entry was “inactive”.

Turning to `C=CCC(C(=O)c1ccccc1)[N+](C)(C)CC=C` (stereo not given), the activation result is “inactive”.
